Pf growth 96h = P. falciparum growth inhibition at 96 hour, primary screen for plastid delayed-death inhibitors; P. falciparum luciferase reporter growth, 96 h; Potency, µM (top dose mostly 28.7 µM), usual class: inhibitors; 320,000 compounds, 6.9% hits; AID 504834
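96 h incubation, 37 C, 5% CO2, of luciferase-reporter P. falciparum-infected RBCs (2% hematocrit, 0.05% parasitemia final) with test compounds; endpoint luminescence.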
Pf growth 48h = inhibits P. falciparum growth in the first generation, 48 h | Potency, µM (titrated, usually from 28.7 µM), hits mostly inhibitors | 310,000 compounds, 5.9% hits | P. falciparum luciferase growth in erythrocytes, 48 h
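Compounds are pin-transferred into medium, infected erythrocytes (2% hematocrit, 0.1% parasitemia final) are added, and plates sit one parasite generation at 37 C in 5% CO2. Detection reagent is then added and luminescence measured.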
SARS PLpro yeast = blocks SARS-CoV papain-like protease in a yeast assay; S. cerevisiae expressing SARS-CoV PLpro, growth rescue; Potency, µM (highest dose often 32.9 µM), hits mostly activators; 330,000 compounds, 0.19% hits; AID 485353; calls by dose curve; note: nearly all actives have a fitted effect of over 55% in size
Sm TGR block = inhibitors of Schistosoma mansoni thioredoxin glutathione reductase; 360,000 compounds, 3% hits; AID 485364; purified TGR, DTNB reduction, TNB absorbance 405 nm; Potency, µM (doses to about 114 µM), hits mostly inhibitors; note: nearly all actives have a fitted effect of over 60% in size
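First, TGR (20 nM dispensed) and NADPH were mixed with compound. Second, a 15 min room-temperature incubation followed. Third, further NADPH and then DTNB were added to start the reaction. Finally, TNB absorbance was monitored kinetically.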
HCMV antiviral = blocks human cytomegalovirus replication. HFF cells, HCMV-luciferase reporter, 72 h; active compounds read low. activity change, negative = inhibition, % at 57.5 µM. 410,000 compounds, 4.5% hits; in the data active = activity change below about -60%; inconclusive = no clear call, values can overlap the other calls; inactive = above about -39%
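Steps: HFFs plated, 16 h 37C; compounds added; HCMV-luciferase added to MOI 1 PFU/cell; 72 h 37C; OneGlo reagent, 5 min room temperature; luminescence read, normalized to controls.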
HCV inh = inhibitors of hepatitis C virus infection | Huh7.5.1 HCVcc-Cre infection, luciferase reporter, 44 h | Potency, µM (highest dose often 41.8 µM), hits mostly inhibitors | 340,000 compounds, 3.4% hits | AID 651820
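A cell-based infection assay in which seeded cells (1,000 per well) receive test compound after 4 h, are inoculated with HCVcc-Cre at approximately 0.5 moi, and are incubated 44 h before luminescence detection.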
Hits are given with their value; . = inactive; ? = inconclusive; / = no result given; + = active, no number; ! = not active in a repeat; [ ] = remark or other dose. A selection: hits, their analogues and other compounds. The true share with any hit is near 15%. Unless noted, calls come from the whole dose curve; as a rule, active = well fitted curve in the direction sought with a large enough effect; inconclusive = small, poorly fitted or top-dose-only effect, or another doubt; inactive = no such curve, though single readings can be large; an effect the other way counts as inactive or inconclusive.

SMILES	Pf growth 96h	Pf growth 48h	SARS PLpro yeast	Sm TGR block	HCMV antiviral	HCV inh
CCCc1nnc(SCC(=O)Nc2nccs2)o1	.	9.3µM	/	.	?	.
CC1=C(C(=O)Nc2ccc(C)cc2C)C(c2ccc[nH]2)n2ncnc2N1 (stereo unspecified)	/	/	/	.	.	/
O=c1c2ccccc2nc(-c2ccco2)n1-c1ccccc1	8.28µM	?	.	.	.	.
O=C(Nc1ccc(S(=O)(=O)N2CCOCC2)cc1)c1ccc(S(=O)(=O)N2CCOCC2)cc1	12µM	.	.	.	.	.
COC(C)(C)CCCC(C)C/C=C/C(C)=C/C(=O)OC(C)C (stereo unspecified)	15µM!	?	.	.	.	.
O=C(Cn1ccc(=O)[nH]c1=O)Nc1ccc(O)c([N+](=O)[O-])c1	/	/	/	/	.	.
COc1cc(/C=C2\C(=O)NC(=O)N(c3ccccc3)C2=O)c([N+](=O)[O-])cc1OC	.	.	.	1.6µM	.	.
COc1cccc(CNC(=O)C(NS(=O)(=O)c2ccc3c(c2)CCN3C(C)=O)C(C)C)c1 (stereo unspecified)	.	.	.	.	+!	.
Cc1ccc(-c2nnc(N3CCN(C(=O)COc4ccccc4)CC3)c3ccccc23)cc1	5.22µM	/	.	.	?	12.6µM
Fc1ccc2c(c1)Sc1ccc(Cl)cc1CC2N1CCN(CCC2OCCO2)CC1 (stereo unspecified)	/	/	/	/	.	?
CC1(C(=O)NS(=O)(=O)C2CC2)CCN(C(=O)COCc2ccccc2)C1 (stereo unspecified)	/	/	/	/	.	/
CN(Cc1ccccc1)C(=O)C1CCN(S(=O)(=O)c2cc([N+](=O)[O-])ccc2Cl)CC1	?	.	.	.	.	.
CCOC(=O)c1sc(NC(=S)NC(=O)C2CCCC2)cc1C	9.28µM	?	.	.	.	?
Cc1n(CC(O)COCc2ccccc2)c2ccccc2[n+]1C (stereo unspecified)	3.3µM	9.3µM	.	.	.	.
Clc1cccc(OCCn2ccnc2)c1	.	.	.	.	.	.
CCOc1ccc(CNCc2c(C(=O)O)c(C)n(Cc3ccc(C)cc3)c2C)cc1	/	/	/	.	.	/
CC1CC(C)CN(C(=O)CCC(=O)Nc2nnc(C3CCCCC3)s2)C1 (stereo unspecified)	?	?	.	.	.	.
O=C(Nc1ccccc1C(=O)N1CCCCC1)c1cc(F)c(F)cc1Cl	.	.	.	.	.	.
O=C(Nc1ccccc1C(F)(F)F)c1cc(-c2ccco2)on1	.	.	.	.	.	.
COc1ccc(CCn2c(=N)c(C(=O)NC3CCCCC3)cc3c(=O)n4ccccc4nc32)cc1	?	0.928µM	.	.	.	?
O=C(CCCOc1ccc(Cl)cc1Cl)Nc1ccncc1	.	/	.	.	-60.7	?
Oc1ccc(N=Cc2ccc(OCc3ccccc3)cc2)cc1	?	?	.	4µM	.	?
CCOC(=O)c1cnc(SCc2cccc3ccccc23)nc1N	4.7µM	/	.	.	.	?
Cc1cc(NC(=O)Nc2cc(C)nn2-c2ccccc2)n(-c2ccccc2)n1	.	/	.	.	.	?
CCOC(=O)C1CCN(S(=O)(=O)c2cc(Br)cc3c2N(C(C)=O)C(C)C3)CC1 (stereo unspecified)	?	8.3µM	.	.	.	.
SMILES	Pf growth 96h	Pf growth 48h	SARS PLpro yeast	Sm TGR block	HCMV antiviral	HCV inh
O=C(NCC1(c2ccccc2)CCCC1)c1ccccc1	.	?	.	.	?	.
CCN(CCCNC(=O)c1cc2c(=O)n(CC)c3ccccc3c2s1)c1ccccc1	/	/	/	.	.	/
Cc1ccc(Oc2c(CO)c(-c3ccccc3)nn2C)cc1	.	.	.	.	.	.
CC1CN(CC(O)c2ccc(Br)cc2)CCO1 (stereo unspecified)	/	/	/	/	.	.
O=C(c1cc(-c2ccccc2)nc2ccccc12)N1CCCc2ccccc21	?	2.94µM	.	.	-62.7	.
O=C(c1cc2c(=O)n3ccccc3nc2s1)N1CCN(Cc2ccc3c(c2)OCO3)CC1	6.57µM	.	.	/	?	.
CCc1ccc(-c2nnn(CCC#N)n2)cc1	.	.	.	.	.	.
